Structures are written as SMILES. The campaign covered roughly 310,000 compounds. About 14,000 (4.5%) showed an effect of 50% or more. The effect is printed as a negative number. What follows is part of a selection rich in strong results, with near analogues and random picks from the rest.
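Further: peak tail current of the secondary pulse compared with the same well before compound.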

This test deals with human ether-à-go-go-related gene (hERG) potassium channel (human, UniProt Q12809). Kind of test: primary screen, population patch clamp on CHO cells stably expressing hERG; higher = less effect of the substance.
human ether-à-go-go-related gene (hERG) potassium channel, sequence (Q12809 whole entry, looked up): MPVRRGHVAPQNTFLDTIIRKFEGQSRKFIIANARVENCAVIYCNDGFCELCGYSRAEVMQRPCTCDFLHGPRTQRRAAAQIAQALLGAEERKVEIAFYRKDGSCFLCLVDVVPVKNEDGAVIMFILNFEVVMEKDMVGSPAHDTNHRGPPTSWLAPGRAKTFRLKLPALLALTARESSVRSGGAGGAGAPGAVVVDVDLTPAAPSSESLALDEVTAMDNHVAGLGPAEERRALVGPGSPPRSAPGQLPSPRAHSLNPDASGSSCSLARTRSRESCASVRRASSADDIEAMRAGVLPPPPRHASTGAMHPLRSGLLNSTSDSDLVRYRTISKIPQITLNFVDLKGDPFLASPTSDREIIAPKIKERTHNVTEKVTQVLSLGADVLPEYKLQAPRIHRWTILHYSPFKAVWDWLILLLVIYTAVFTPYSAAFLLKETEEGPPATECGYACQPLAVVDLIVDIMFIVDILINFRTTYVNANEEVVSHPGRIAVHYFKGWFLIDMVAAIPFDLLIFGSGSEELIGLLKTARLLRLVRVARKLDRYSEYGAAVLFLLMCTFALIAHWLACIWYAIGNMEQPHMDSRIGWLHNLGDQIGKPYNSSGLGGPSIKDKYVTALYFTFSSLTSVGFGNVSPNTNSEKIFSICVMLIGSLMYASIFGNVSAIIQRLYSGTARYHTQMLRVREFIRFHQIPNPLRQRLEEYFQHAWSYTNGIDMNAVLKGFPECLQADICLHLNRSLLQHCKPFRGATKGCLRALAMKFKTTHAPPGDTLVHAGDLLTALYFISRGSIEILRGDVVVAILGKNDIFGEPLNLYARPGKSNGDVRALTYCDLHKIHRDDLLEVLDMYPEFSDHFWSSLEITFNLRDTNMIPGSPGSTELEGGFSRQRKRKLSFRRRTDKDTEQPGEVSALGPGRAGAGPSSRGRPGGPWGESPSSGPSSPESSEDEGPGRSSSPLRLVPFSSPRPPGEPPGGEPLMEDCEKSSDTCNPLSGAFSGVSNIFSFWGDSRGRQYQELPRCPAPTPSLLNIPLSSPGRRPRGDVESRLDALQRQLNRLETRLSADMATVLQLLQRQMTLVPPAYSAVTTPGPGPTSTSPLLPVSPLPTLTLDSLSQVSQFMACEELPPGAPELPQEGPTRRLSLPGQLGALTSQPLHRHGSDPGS
`O=C(COC(=O)CNC(=O)c1cccc(Br)c1)Nc1nnc(-c2ccccc2)o1`: the “hERG current change (%, negative = inhibition) at 10uM” value came to -0.546%.
To `COc1ccc(CCNC(=O)c2c(N)n(CCN3CCOCC3)c3nc4ccccc4nc23)cc1` belongs -0.58%; to `CCCN1C2CCCC1CC(NC(=S)Nc1cc(C)cc(C)c1)C2` (stereo not shown), -83.7%.
To `CCN(Cc1ccccc1)S(=O)(=O)c1cc(C(=O)NCCCN(C)C)ccc1OC` belongs -50.3%; to `Cc1onc(-c2c(Cl)cccc2Cl)c1C(=O)NCc1cccs1`, -9.65%.
To `CC(OC(=O)CNC(=O)COc1ccccc1)C(=O)N(C)Cc1ccccc1` (stereo not shown) belongs 5.07%.
For the compound `CCNS(=O)(=O)c1ccc2nc(NC(=O)c3cccnc3)sc2c1`, the “hERG current change (%, negative = inhibition) at 10uM” value was -1.78%.
Under `COc1ccc(CCNc2nc(=O)[nH]nc2C)cc1OC` stands 2.35%; under `CN(C)CCN(C(=O)c1ccc2c(c1)CCCC2)c1nc2cc3c(cc2s1)OCCO3.Cl`, 5.76%; under `O=C(Nc1ccc(Cc2ccncc2)cc1)c1cc(F)c(F)cc1Cl`, -71.2%.
On to `O=C(COc1ccc([N+](=O)[O-])cc1)N1CCc2ccccc2C1`, for which the “hERG current change (%, negative = inhibition) at 10uM” value was -54.5%.
To `CCN(CC)CCC(c1ccc2c(c1)OCO2)c1c(O)cc(OC)cc1OC` (stereo not shown) belongs -73.4%; to `COc1cc(SC)ccc1C(=O)N1CCN(Cc2ccc3c(c2)OCO3)CC1`, -34.3%.
Under `CCN(CC)C(=O)c1cccc(-c2ccc(OC)cc2)c1` stands -17%.
To `CN1CCN(C(=O)C2(NC(=O)NCc3ccccc3)CCCCC2)CC1` belongs 13.2%.
In the case of `Cl.OCCCCNCc1ccc(OCc2ccc(Cl)cc2Cl)cc1`, the “hERG current change (%, negative = inhibition) at 10uM” value was -51.6%.
Under `CCSc1nnc2c(n1)OC1(CCCC1)Nc1ccccc1-2` stands 2.61%; under `COc1cc(/C=C(\C#N)C(=O)NCC2CCCO2)ccc1OCCC(C)C` (stereo not shown), 4.67%.
To `CN1C=CC=C/C1=C1\SC(=S)N(N)C1=O` belongs 26.4%.
Under `OCC1(CCOc2ccccc2)CCN(C2Cc3ccccc3C2)CC1` stands -72.8%; under `O=C(COC(=O)c1cc(-c2ccccc2)nc2ccccc12)NCC1CCCO1` (stereo not shown), -22.4%.
For `O=C(CNCc1ccccn1)Nc1cc(S(=O)(=O)N2CCCCC2)ccc1Cl`, the “hERG current change (%, negative = inhibition) at 10uM” value is -19%.
To `COc1ccc(CN2CCc3ccc(NC(=O)CCc4ccccc4OC)cc3C2)c(O)c1` belongs -35.2%.
In the case of `O=C(NCC(c1cccs1)N1CCOCC1)c1cc(-c2ccccn2)nc2ccccc12` (stereo not shown), the “hERG current change (%, negative = inhibition) at 10uM” value turned out to be -23%.
To `O=C(NCCS(=O)(=O)N1CCc2ccccc2C1)c1ccccc1` belongs -23%; to `Cc1ccc(SCC(=O)NC(=O)NCCC(C)C)c(C)c1`, -1.09%.
To `c1ccc2sc(NC3=NCN(Cc4ccc5c(c4)OCO5)CN3)nc2c1` belongs 4.28%; to `O=C(c1cccc(-c2ccc(O)cc2)c1)N1CCN(c2ccc(F)cc2)CC1`, 23.3%.
As to `COc1ccc(Cl)cc1N(CC(=O)N1CCN(Cc2ccccc2)CC1)S(C)(=O)=O`, the “hERG current change (%, negative = inhibition) at 10uM” value was -7.28%.
For `CC1Cc2ccccc2N1S(=O)(=O)c1cccc(C(=O)NCc2ccncc2)c1` (stereo not shown), the “hERG current change (%, negative = inhibition) at 10uM” value was -34.9%.
To `COc1ccc(C2C=C(c3ccc(Cl)cc3)Nc3nc(NC(C)=O)nn32)cc1` (stereo not shown) belongs -39.7%; to `Cl.O=C(CSc1nc2ccccc2[nH]1)N1CCN(C(=O)c2ccco2)CC1`, -23.4%.
`CCOC(=O)c1cnc2ccc(C(=O)OC)cc2c1Nc1ccc(C(=O)O)cc1.Cl`: the “hERG current change (%, negative = inhibition) at 10uM” value was 5.66%.
Under `CC(=O)N/C(=C\c1ccccc1)C(=O)OCc1ccc(F)cc1` stands -0.974%; under `CN(C(=O)c1ccc(NC(=O)Cc2ccc(NC(=O)C3CCN(C(=O)CCc4ccccc4)CC3)cc2)cc1)C1CC1`, 9.51%.
Under `COc1cc([N+](=O)[O-])ccc1NC(=O)C[n+]1ccccc1C.[Cl-]` stands 11%.
To `COc1ccc(C(C#N)C2(C)OCCO2)cc1OC` (stereo not shown) belongs -4.08%.
On to `CN(CCc1ccccn1)Cc1ccc(Cl)c(Cl)c1`, for which the “hERG current change (%, negative = inhibition) at 10uM” value is reported as -36.3%.
To `COc1ccc(Cl)cc1N/C(N)=N/c1nc(C)cc(=O)[nH]1` belongs 20%; to `COc1cccc(CN(C)C(=O)c2cccnc2SC)c1OC`, 9.74%; to `C/C(=N\OCC(=O)NCC(F)(F)F)c1cc2ccccc2o1`, -1.58%.
Consider `COC(=O)C1=C(c2ccc(S(C)(=O)=O)cc2)C[C@@H]2CC[C@H]1N2C(=O)NCc1ccc(C(F)(F)F)cc1`, for which the “hERG current change (%, negative = inhibition) at 10uM” value is given as -59.3%.
Turning to `COc1ccc(N2CCN(S(=O)(=O)CCNC(=O)COc3ccccc3C)CC2)cc1`, the “hERG current change (%, negative = inhibition) at 10uM” value was 1.17%.
As to `Cc1ccc2nc(C)cc(N/N=C/c3cccc(O)c3)c2c1`, the “hERG current change (%, negative = inhibition) at 10uM” value is 12.4%.
As for `C=CCNC(=S)N1CCN(Cc2ccccc2)CC1.O=C(O)C(=O)O`, the “hERG current change (%, negative = inhibition) at 10uM” value is 6.48%.
To `CC(=O)c1ccc(-n2cc(-c3ccc(C(C)(C)C)cc3)[n+]3c2SCCC3)cc1.[Br-]` belongs -30.1%.
Turning to `Cc1cccc(OCc2nnc(SCC(=O)Nc3cccc(C(=O)N4CCOCC4)c3)o2)c1C`, the “hERG current change (%, negative = inhibition) at 10uM” value is on record as -2.16%.
Under `Cc1cc(C)cc(NC(=S)N(CCCN2CCN(C)CC2)Cc2cccs2)c1` stands -63.3%.
Consider `CC(C)(C)c1ccc(C(=O)NCCCNC(=O)c2cccnc2)cc1`, for which the “hERG current change (%, negative = inhibition) at 10uM” value was determined as 11.7%.
Regarding `COc1ccc(C(=O)NC(=S)Nc2nc(C)cc(C)n2)cc1Br`, the “hERG current change (%, negative = inhibition) at 10uM” value is listed as 23.1%.
Under `Cc1cc(C)n2c3c(c(C#N)c2n1)CC(C)(C)OC3` stands 2.81%; under `O=C(Nc1cc(C(F)(F)F)ccc1N1CCOCC1)c1ccccc1`, 12.6%; under `CC(=O)N1CCN(c2ccc([N+](=O)[O-])cc2C#N)CC1`, -88%.
Turning to `COc1ccc(C2=Nn3c(nnc3-c3ccncc3)SC2)cc1OC`, the “hERG current change (%, negative = inhibition) at 10uM” value is -70.8%.
Under `Cc1csc(SC(C)c2nc3scc(-c4ccccc4)c3c(=O)[nH]2)n1` (stereo not shown) stands 6.61%; under `Cc1ccc(CSCC(=O)N/N=C/c2cccc(OC3CSC3)c2)cc1`, 11.4%; under `COc1ccc(/C=C/CN2CCCC(C(=O)c3ccc(OC)c(F)c3)C2)cc1` (stereo not shown), -94.5%.
Under `COc1ccc(CNC(c2ccccc2)c2ccc(Cl)cc2)cc1` (stereo not shown) stands 6.38%.

The values above are taken from publication PMC4336329 (PLoS ONE, 2015).
